# TDP43 rescue = qHTS of TDP-43 Inhibitors | TDP-43 expressing yeast growth rescue, BacTiter-Glo, 24 h | Potency, µM (titrated, usually from 46.1 µM), for the others: top-dose growth rescue (activation), usual class: activators | AID 652104, 2013 | actives 1.8% (n = 410,000); further: % of control where 0% means no effect; nearly all actives have a fitted effect of over 50% in size
#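 Growth rescue of TDP-43-toxic yeast measured as ATP luminescence (BacTiter-Glo). Cells grown to mid-log in raffinose, induced in galactose at OD600=0.02, exposed to compound 24 hr at 30 deg C.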
# Mito fusion yeast = qHTS Assay for Small Molecule Inhibitors of Mitochondrial Division or Activators of Mitochondrial Fusion | S. cerevisiae fusion-defective mutant growth rescue, CellTiterGlo 48 h | Potency, µM (series often up to 46.1 µM), for the others: at the top dose growth rescue (activation), hits mostly activators | actives 0.23% (n = 320,000); further: % of control where 0% means no effect; nearly all actives have a fitted effect of over 45% in size
#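 Yeast fusion mutant, YPEG (non-fermentable carbon), compound, 48 h at 37C non-permissive; CellTiterGlo added, 10 min RT, luminescence read. Rescued growth = division inhibition.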
# FUS suppressor = qHTS for Suppressors of FUS Proteinopathy: Primary screen using FUS-linked yeast assay. S. cerevisiae FUS-expressing, growth rescue, OD600, 24 h. Potency, µM (titrated, usually from 76.6 µM), actives largely listed as activators. actives 0.24% (n = 390,000);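 further: plate controls were DMSO vehicle for no effect and reference control for full effect; nearly all actives have a fitted effect of over 55% in size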
#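 Restored growth of FUS-toxic S. cerevisiae, read as 600 nm absorbance after 24 h at 30C in galactose medium (starting OD 0.005). Controls CP55940 and DMSO.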
# aSyn rescue = qHTS of alpha-syn Inhibitors; Yeast expressing alpha-synuclein, growth rescue, BacTiter-Glo, 24 h; Potency, µM (doses to about 46.1 µM), for the others: at the top dose growth rescue (activation), most hits filed as activators; actives 0.14% (n = 370,000); further: % of control where 0% means no effect; nearly all actives have a fitted effect of over 65% in size
#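 Readout is rescue of growth in alpha-synuclein-expressing yeast, so inhibitors of toxicity appear as activators. Growth after 24 hr at 30 deg C in galactose medium is quantified by luminescence.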
# Abeta yeast res = qHTS for compounds that reverse cellular toxicity of Amyloid beta (A-beta) peptide in yeast: Primary Screen | yeast expressing A-beta42, growth rescue, OD600, 48 h; response scale: 0% DMSO, 100% iron-clioquinol control | actives 0.063% (n = 410,000) | Potency, µM (titrated, usually from 46.1 µM), most hits filed as activators; further: nearly all actives have a fitted effect of over 55% in size
#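 Growth rescue measured by 600 nm absorbance after 48 h yeast culture at 30 C with compound. Values normalized between DMSO and an equimolar ferric chloride plus clioquinol control.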
# * hit, by the source's call; i = inactive; ? = inconclusive; / = no result given. A selection: hits, their analogues and other compounds. The true share with any hit is near 2.2%. The call rests on the fitted dose curve; in most records, active means well fitted curve in the direction sought with a large enough effect; inconclusive means small, poorly fitted or top-dose-only effect, or another doubt; inactive means no such curve, though single readings can be large; an effect the other way counts as inactive or inconclusive. Potency means the concentration at half of the fitted maximal effect.
SMILES,TDP43 rescue,Mito fusion yeast,FUS suppressor,aSyn rescue,Abeta yeast res
O=C(c1oc(=O)c2ccccc2c1-c1ccccc1)N1CCOCC1,-5.2%,0.8%,i,0.3%,i
O=C(c1cc(COc2ccc(F)cc2Cl)on1)N1CCN(C2CCCC2)CC1,-3.3%,-1.0%,i,-6.3%,i
COc1ccc(S(=O)(=O)Nc2ccc3c(c2)C(=O)N([C@H](C)CO)C[C@H](C)[C@@H](CN(C)C(=O)Nc2ccc(F)cc2)OCCCC[C@H](C)O3)cc1,1.4%,/,25.1µM*,2.0%,i
CCOC(=O)CC[C@@H]1CC[C@]2(CCCN(C(=O)C3CCCC3)C2)O1,/,/,i,/,/
O=Cc1c(NCc2ccccc2F)c2ccccc2[nH]c1=O,11.2µM*,4.9%,i,0.3%,i
COc1ccc(NS(=O)(=O)c2ccc3oc4ccccc4c3c2)cn1,?,25.1µM*,i,22.4µM*,i
CCCCN(C)C(=O)c1ccc2c(c1)N(Cc1cccc(F)c1)C(=O)c1ccccc1S2,22.4µM*,/,?,/,i
CCC(C)(C)c1ccc(OCCCC[n+]2ccccc2)c(C(C)(C)CC)c1,14.1µM*,11.0%,i,-34.0%,i
Cc1ccc(C(=O)Nc2cccc(-c3nc4ncccc4o3)c2)cc1,?,3.0%,i,-2.7%,i
C/C(=N/Nc1cc(-c2ccccc2)nc(-c2ccccc2)n1)c1ccc(O)cc1,?,-27.6%,/,-22.2%,i
CCN1CCN(CC(=O)n2c3c(c4ccccc42)CC(C)CC3)CC1 (stereo not drawn),-10.7%,-5.1%,i,-5.4%,i
O=c1cc2c(nn1Cc1cccc([N+](=O)[O-])c1)-c1ccccc1CC2,28.2µM*,-1.4%,i,1.8%,i
CSc1ncnc2c1cnn2-c1ccc(C)cc1C,17.8µM*,-3.7%,i,-7.8%,i
CCOC(=O)[C@]12CCCC=C1N(CCC1=CCCCC1)C(=O)[C@H](CC(=O)NCc1ccccc1)C2,22.4µM*,/,?,3.4%,?
Cc1ccc(-n2nnnc2-c2cccc(C)c2)cc1,20µM*,2.3%,i,0.0%,i
Cc1c(C)n(Cc2ccccc2)c2ccc(C(=O)NCC(C)c3ccccc3)cc12 (stereo not drawn),-1.1%,/,i,/,i
COc1cc2nc(N3CCOCC3)nc(NC3CCN(Cc4ccccc4)CC3)c2cc1OC,/,/,/,8.9%,/
O=C(c1ccc(CS(=O)c2ccccc2Cl)o1)N1CCN(c2cccc(Cl)c2)CC1 (stereo not drawn),?,/,?,/,i
CC(=O)N1CCc2cc(S(=O)(=O)NCCC(=O)NCc3ccc(Cl)cc3)ccc21,/,/,i,/,/
CCc1cc(=O)oc2cc(OCC(=O)OC)c(Cl)cc12,11.2µM*,-2.1%,i,0.8%,i
CCC(=O)c1ccc(N2CCN(C(=O)c3cccc(F)c3)CC2)c(F)c1,?,-4.1%,i,6.9%,i
CCN(C(=O)/C=C/c1ccc(OC)cc1)C1CCCCC1,17.8µM*,2.0%,i,6.4%,i
O=C(c1ccc(CS(=O)c2ccccc2Cl)o1)N1CCN(c2cccc(C(F)(F)F)c2)CC1 (stereo not drawn),17.8µM*,/,?,/,i
CCC1=Nc2cc(C(=O)O)ccc2Sc2ccc(Cl)cc21,14.1µM*,?,i,-14.8%,i
CC(=O)Nc1cccc(NC(=O)CSc2nnc3ccc(-c4ccncc4)nn23)c1,-5.7%,-2.3%,i,-6.0%,i
SMILES,TDP43 rescue,Mito fusion yeast,FUS suppressor,aSyn rescue,Abeta yeast res
C=CCN1C(=O)S/C(=C/c2ccc(Sc3nc4ccccc4[nH]3)o2)C1=O,0.0%,22.4µM*,/,14.0%,i
CC(C)(C)C1=NN=C2c3ccccc3C(=O)C21 (stereo not drawn),15.8µM*,?,i,-15.5%,i
O=C(CCc1ccccc1)N[C@H]1[C@H](OC(=O)c2cnccn2)CCC[C@]12C(=O)N(Cc1ccccc1)c1ccccc12,/,/,i,/,/
COc1ccc(C/C(N)=N/OC(=O)Cc2ccccc2)cc1,15.8µM*,1.7%,i,-1.8%,i
CCNC(=O)CN(c1ccc(Cl)cc1)S(=O)(=O)c1ccccc1,11.2µM*,-1.3%,i,-6.0%,i
Cc1cccc(-c2nnc(-c3ccc(N)cc3)o2)c1,8.91µM*,14.4%,i,8.2%,i
CCOc1cc(C(c2c(C)[nH][nH]c2=O)c2c(C)[nH][nH]c2=O)ccc1OCc1ccc([N+](=O)[O-])cc1,?,-1.1%,?,6.9%,?
CCOC(=O)[C@]12CCCC=C1N(CCC1=CCCCC1)C(=O)[C@H](CC(=O)NCC1CCCCC1)C2,22.4µM*,/,?,-7.1%,i
CCC(C(=O)Nc1ccccc1)n1nc(-c2cc(C)ccc2C)ccc1=O (stereo not drawn),0.0%,/,i,/,i
O=C(O)CCN1C(=O)/C(=C/c2ccc(F)cc2F)SC1=S,/,/,i,/,/
CCCCCCCCN1CN2Cc3ccc(C)cc3C2CS1(=O)=O (stereo not drawn),/,/,i,/,/
O=C(OC1CCOC1=O)c1cc(-c2ccc(Br)cc2)nc2ccccc12 (stereo not drawn),21.0%,9.3%,i,-2.1%,i
C[C@@H](/C=C/C(=O)OC(C)(C)C)Sc1ccc(C(C)(C)C)cc1,/,/,i,/,/
O=C(Nc1cccc(-c2nc3ncccc3o2)c1)c1ccccc1,15.8µM*,3.5%,i,-0.3%,i
O=C1c2cccnc2C(=O)N1c1nc(-c2ccccc2)cs1,/,/,/,1.0%,/
CC(=O)N1c2ccccc2C(=O)C1N1CCN(c2ccccc2F)CC1 (stereo not drawn),35.5µM*,/,i,/,?
O=C(NN=C/C=C/c1ccco1)c1cc(-c2ccc(Cl)cc2)n[nH]1,/,/,i,/,/
C[C@@H]1CCCCO[C@@H](CN(C)S(=O)(=O)c2ccccc2)[C@@H](C)CN([C@H](C)CO)C(=O)c2cc(NS(=O)(=O)c3ccc(F)cc3)ccc2O1,20.6%,/,14.1µM*,-2.2%,i
CCCC#Cc1ccc(CC[C@H]2O[C@H]3CC[C@H](CO)O[C@H]3C[C@H]2NC(=O)CN2CCOCC2)cc1,/,/,i,/,/
CCCn1c(NC(=O)c2cccc(C)c2C)nc2ccccc21,20µM*,3.9%,i,?,i
COc1ccc(-c2cc(C(=O)Nc3ccc(C)c(N)c3)c3ccccc3n2)cc1,?,2.4%,14.1µM*,-14.2%,i
CCC(C)NC(=O)c1sc2nc(C)c(C(=O)Nc3ccc(Cl)cc3)c(-c3ccc(Br)cc3)c2c1N (stereo not drawn),6.4%,/,?,/,i
CCOc1ccc(C=Nn2c(-c3ccc(F)cc3)n[nH]c2=S)cc1,/,/,i,/,/
COc1cccc(OCC(=O)N2CCCc3ccccc32)c1,21.6%,2.5%,i,0.1%,i
Cc1ccc(CSCCC(=O)NCc2ccc(F)cc2Cl)cc1,22.4µM*,/,i,/,i

# Compound activity (PubChem BioAssay)
